Results from ChEMBL document CHEMBL3988442, “University of Dundee, Small-Polar-MMV Screening Library” (2021).
Hit rate of the full screen: of about 38,000 compounds, about 1,200 (3.2%) showed an effect of 50% or more. The median lay at about -58%. This excerpt belongs to a sample that is enriched for strong results.

Each molecule was assayed on Plasmodium falciparum (assay: Calibr Malaria Delayed Death Assay SOP). Conditions: concentration 4.99e-06 (unit not given; other assays of the set use mol/L).
Format: functional, organism-based
Design: scale not given: in the data most compounds retested in dose-response had high values
For `CN(C)CCn1c2c(ccc1=O)CC(NC(=O)c1cnccn1)CC2.O=C(O)C(F)(F)F` (centres undefined), the “Percent Effect” value was -12.74%.
In the case of `COc1ccc(F)c(CN2CC(=O)N(c3ccccc3C)CC2C)c1` (centres undefined), the “Percent Effect” value is reported as 6.943%.
With `Cn1ccnc1NC[C@@H]1CCC[C@@H]2CN(Cc3nccs3)C[C@@H]21.O=C(O)C(F)(F)F` the “Percent Effect” value was -64.87%.
With `Cn1cc(NC(=O)CNC(=O)N2CCN(c3cccc(Cl)c3)CC2)cn1` the “Percent Effect” value was -19.66%.
`Cc1cc(CC(C)Nc2nc(-c3cccnc3)nc3c2CNC3)[nH]n1` (centres undefined) was tested, and the “Percent Effect” value was -0.4892%.
With `COCC(=O)N1CCC2(CCN(Cc3ccc(C)cc3)CC2)CC1.O=C(O)C(F)(F)F` the “Percent Effect” value was -23.78%.
With `CCCn1cc(CNCC(c2ccc(C)s2)N2CCOCC2)cn1` (centres undefined) the “Percent Effect” value was 54.23%.
For `CC(C)n1nc(CN2CCCC2)c2c1CN(CC1CC1)CC2.O=C(O)C(F)(F)F.O=C(O)C(F)(F)F`, the “Percent Effect” value was 54%.
With `COCCN1C[C@@H]2[C@@H](OC)CCN(Cc3ccsc3)[C@@H]2C1.O=C(O)C(F)(F)F.O=C(O)C(F)(F)F` the “Percent Effect” value was 66.72%.
`Cn1cc(Br)c(C(=O)NCCCn2cc(Cl)cn2)n1` was tested, and the “Percent Effect” value was -63.62%.
With `CCOC(=O)N1CCN(C(=O)CCn2ccc3c(OC)cccc32)CC1` the “Percent Effect” value was -55.78%.
In the case of `CNc1oc(-c2ccc(S(=O)(=O)N(C)C)o2)nc1C#N`, the “Percent Effect” value is reported as -61.71%.
For `CCCn1nnc(NCc2ccc(-c3ccc(Br)cc3)o2)n1`, the “Percent Effect” value was -170.9%.
For `Cc1ccc(OCCNC(=O)C2CCOCC2)c(C)c1`, the “Percent Effect” value was -53.04%.
For `CCS(=O)(=O)N1CCC2(CCN(Cc3nccs3)CC2)CC1.O=C(O)C(F)(F)F`, the “Percent Effect” value was -47.71%.
With `O=c1[nH]nc2c(S(=O)(=O)N3CCOCC3)cccn12` the “Percent Effect” value was -183.8%.
For `CNC(=O)CC1CC2(CCNCC2)c2cc(F)ccc21` (centres undefined), the “Percent Effect” value was -118.7%.
For `Cc1n[nH]cc1CNC1(c2ccc(Br)cc2)CC1`, the “Percent Effect” value was 18.93%.
`Cc1cc2nc(C(C)C)cc(N3CCC(O)CC3)n2n1` was tested, and the “Percent Effect” value was -114.9%.
For `COc1ccccc1CCN(C)Cc1nc(N)nc(N(C)C)n1`, the “Percent Effect” value was 69.03%.
`CN(CCCc1ccccc1)C(=O)c1ccccc1NCC(=O)O` was tested, and the “Percent Effect” value was -16.6%.
With `CCc1c(C)sc2c1c(N)nc(=O)n2CCCN(C)C` the “Percent Effect” value was -156.5%.
`CC(O)CN1CCN(Cc2cccc(C#N)c2)CC1` (centres undefined) was tested, and the “Percent Effect” value was 12.6%.
For `CS(=O)(=O)NC[C@]12COC[C@H]1CN(CC1CCC1)C2.O=C(O)C(F)(F)F`, the “Percent Effect” value was -46.78%.
For `CC(C)COC[C@H]1CC[C@H]2[C@H](CCN2C(=O)c2ccncc2F)O1.O=C(O)C(F)(F)F`, the “Percent Effect” value was -129.5%.
`Cc1cccc(CN2CC3(CCN(S(=O)(=O)C4CC4)CC3)OCC2=O)n1.O=C(O)C(F)(F)F` was tested, and the “Percent Effect” value was -75.59%.
In the case of `Cc1c(CN2CCCC(C(=O)Nc3ccccc3)C2)cc(C#N)n1C` (centres undefined), the “Percent Effect” value is reported as 39.8%.
In the case of `Cc1ccsc1CN(CCN(C)C)C(=O)c1cc2ccccc2[nH]1`, the “Percent Effect” value is reported as -0.6518%.
`O=C1COC2(CCN(C(=O)[C@H]3CCCO3)CC2)CN1Cc1ccccn1` was tested, and the “Percent Effect” value was -79.26%.
In the case of `CCOCCCNC(=O)Cc1cccc(F)c1`, the “Percent Effect” value is reported as -98.72%.
`CN(Cc1ccco1)Cc1cncc2c1CCN(S(C)(=O)=O)C2.Cl.Cl` was tested, and the “Percent Effect” value was -71.86%.
For `CCOC(=O)C1(CCOC)CCCN(Cc2nccn2CC)C1` (centres undefined), the “Percent Effect” value was 6.985%.
With `COc1ccc(C(C(=O)O)N(C)CCN2CCCC2)c(C)c1` (centres undefined) the “Percent Effect” value was -56.58%.
In the case of `CC(C)NC(=O)c1noc2c1CN(Cc1cnn(C)c1)CC2`, the “Percent Effect” value is reported as -77.7%.
`CN(C)CC(=O)N1CCC2(CC1)Cc1ccccc1CN(C)C2=O.O=C(O)C(F)(F)F` was tested, and the “Percent Effect” value was -24.83%.
In the case of `CNC(=O)COC(=O)c1ccn(-c2ccc(Cl)c(Cl)c2)n1`, the “Percent Effect” value is reported as -33.36%.
`Cc1nc2c(c(NC3CCN(Cc4ccccc4)CC3)n1)CCNCC2` was tested, and the “Percent Effect” value was 78.1%.
In the case of `COc1cc(CCC(=O)NC(C)C)ccc1OCC(F)(F)F`, the “Percent Effect” value is reported as -88.73%.
In the case of `CNC(=O)[C@@H]1CC[C@@H]2[C@@H](CCN2Cc2cn(C)c3ccccc23)O1.O=C(O)C(F)(F)F`, the “Percent Effect” value is reported as -13.73%.
For `COc1ccc(-c2nc3c([nH]2)CCCNC3=O)cc1OC`, the “Percent Effect” value was -190.2%.
`Cc1ccccc1C(C(=O)NCCn1cccc1)N(C)C` (centres undefined) was tested, and the “Percent Effect” value was 36.37%.
With `Cc1csc(CN2CC[C@H]3O[C@H](C(=O)Nc4cccnc4)CC[C@H]32)n1.O=C(O)C(F)(F)F.O=C(O)C(F)(F)F` the “Percent Effect” value was -21.13%.
With `COc1cccc(CN2CC(=O)N(c3ccccc3C)CC2C)c1OC` (centres undefined) the “Percent Effect” value was 52.42%.
For `Nc1nc2c(c(NC(=O)Nc3ccc(Cl)c(Cl)c3)n1)CCCC2`, the “Percent Effect” value was -65.1%.
For `Cc1[nH]ncc1C(=O)N1CCCC1c1noc(C2CC2)n1` (centres undefined), the “Percent Effect” value was -58.86%.
With `NC(=O)Cn1ccnc1C1CCCN(Cc2ccccc2OC(F)F)C1` (centres undefined) the “Percent Effect” value was -1.798%.
In the case of `OC1(CN2CCCC2)CCCN(Cc2cnc(-c3ccccc3)nc2)C1` (centres undefined), the “Percent Effect” value is reported as 13.01%.
In the case of `Cc1c(CN2CC[C@@H](N3CCC(O)CC3)[C@H](O)C2)[nH]c2ccc(F)cc12`, the “Percent Effect” value is reported as -24.81%.
With `Cn1cc(CN2CCCC3(COCCN(Cc4c[nH]nn4)C3)C2)cn1.O=C(O)C(F)(F)F.O=C(O)C(F)(F)F` (centres undefined) the “Percent Effect” value was -58.09%.
For `Cc1c(C2N3C[C@]4(C(C)C)CN2C[C@](C(C)C)(C3)C4=O)[nH]c(=O)[nH]c1=O` (some centres undefined), the “Percent Effect” value was -140.7%.
In the case of `O=C(CCN1CCCC1c1cccc(F)c1)N1CCc2sccc2C1` (centres undefined), the “Percent Effect” value is reported as 40.53%.
For `CC(CCc1ccccc1)NC(=O)CNCCCN(C)C.O=C(O)C(=O)O` (centres undefined), the “Percent Effect” value was -24.06%.
In the case of `Cc1cnc(N2CCN(C)CC2)nc1-c1ccnn1C`, the “Percent Effect” value is reported as -103.6%.
For `CN(C)CC1CSCCCN1S(=O)(=O)Cc1ccc(C(F)(F)F)cc1` (centres undefined), the “Percent Effect” value was 9.215%.
For `Cc1sc2nc(C(F)(F)F)nc(N3CCC(NS(C)(=O)=O)CC3)c2c1C`, the “Percent Effect” value was 27.92%.
In the case of `O=C(CCn1cccn1)NCC(c1cccs1)N1CCOCC1` (centres undefined), the “Percent Effect” value is reported as -64.96%.
`COc1ccc(NC(=O)C(c2cccc(F)c2)N2CCOCC2)cc1` (centres undefined) was tested, and the “Percent Effect” value was -6.296%.
`Cc1ccccc1CN1CCC(CNC(=O)Cn2cncn2)CC1` was tested, and the “Percent Effect” value was 1.836%.
`Cc1ccccc1CC1(C(=O)O)CCCN(c2ncnc3[nH]ccc23)C1` (centres undefined) was tested, and the “Percent Effect” value was -4.529%.
For `Cc1n[nH]cc1CNC1(c2ccc(F)cc2)CCCC1`, the “Percent Effect” value was 82.35%.
With `COc1c(CNC2CCCc3ccccc32)c(C(C)C)nn1C` (centres undefined) the “Percent Effect” value was 63.84%.
`c1ccn2c(C3CCCN(c4ncnc5c4CCNC5)C3)nnc2c1` (centres undefined) was tested, and the “Percent Effect” value was 74.94%.
`Cc1ccc(CN2CCC3(CCCN(S(C)(=O)=O)C3)C2)o1` (centres undefined) was tested, and the “Percent Effect” value was -70.82%.
In the case of `OCCN1CCN(CC(O)c2ccc(OC(F)(F)F)cc2)CC1` (centres undefined), the “Percent Effect” value is reported as -7.34%.
In the case of `CC(=O)N1CCC(C(=O)NCCc2c[nH]c3cc(C)ccc23)CC1`, the “Percent Effect” value is reported as -74.03%.
With `Cc1nc(NCc2ccc(C)o2)cc(C2CCNCC2)n1` the “Percent Effect” value was -133.8%.
With `Cn1c(CN2CCCC(N3CCCCCC3)C2)cc(=O)n(C)c1=O` (centres undefined) the “Percent Effect” value was -10.45%.
For `O=C(CCn1ccc2cc(Br)ccc21)NC[C@@H]1CCCN2CCCC[C@H]12`, the “Percent Effect” value was 65.78%.
For `CCCNCc1ccc(-c2cc(N)nc3[nH]ccc23)cc1`, the “Percent Effect” value was 71.86%.
`CNC(=O)C1CCCN1c1nc(C)c2ccccc2n1` (centres undefined) was tested, and the “Percent Effect” value was -23.49%.
`COc1ccc(CNC(=O)C2=NN(c3ccc(C)cc3)C(=O)CN2)cc1` was tested, and the “Percent Effect” value was 74.74%.
`CC(=O)c1ccc(NC(=O)N[C@H](C(=O)O)C(C)C)cc1` was tested, and the “Percent Effect” value was -95.29%.
In the case of `COc1ccccc1C1(C(=O)NCCN2CCOCC2)CCOCC1`, the “Percent Effect” value is reported as -173.3%.
With `Cc1ccc(CN2CC3(CCN(C(=O)Cc4ccc(Cl)cc4)C3)C2)o1` the “Percent Effect” value was -2.786%.
For `COc1ccc(CNCc2cc(Br)c3c(c2)OCO3)cc1`, the “Percent Effect” value was -51.11%.
`CN(C)CC1CSCCCN1S(=O)(=O)Cc1cccc(F)c1` (centres undefined) was tested, and the “Percent Effect” value was 58.19%.
`O=C(O)C(F)(F)F.c1ccc(CN2CCC3(CC2)CC(Nc2nccs2)CO3)nc1` (centres undefined) was tested, and the “Percent Effect” value was 73.68%.
In the case of `CC1(C(=O)NCCN2CCCCC2)CCCN1C(=O)c1ccccc1` (centres undefined), the “Percent Effect” value is reported as -16.7%.
With `CC1(NC(=O)Cc2csc(-c3cccc(Cl)c3)n2)CCS(=O)(=O)C1` (centres undefined) the “Percent Effect” value was -114.6%.
For `CN1CCC(NCC2(O)CCCN(Cc3ccccc3F)C2=O)CC1` (centres undefined), the “Percent Effect” value was 4.135%.
In the case of `COCCN1CCC(NCc2cccnc2)C1` (centres undefined), the “Percent Effect” value is reported as -54.93%.
`CC[C@H]1CN2CC[C@H]1C[C@@H]2CNC(=O)NC1CCCCC1` was tested, and the “Percent Effect” value was -27.77%.
`COCCC(=O)N1CCC2(COCc3cnc(-c4cccnc4)nc32)C1` (centres undefined) was tested, and the “Percent Effect” value was -64.26%.
`CCOCC1CN(S(=O)(=O)CC)Cc2cnn(CC3CC3)c21.O=C(O)C(F)(F)F` (centres undefined) was tested, and the “Percent Effect” value was -13.24%.
In the case of `CC(C)CC(NCc1cccs1)c1ccccn1` (centres undefined), the “Percent Effect” value is reported as -24.93%.
In the case of `CN(C)[C@@H]1CCN(S(=O)(=O)C2CC2)[C@H]1Cc1ccccc1.O=C(O)C(F)(F)F`, the “Percent Effect” value is reported as 63.58%.
For `CC(=O)N1CCc2c(nc(N(C)C)nc2NCCCn2ccnc2C)C1`, the “Percent Effect” value was -154.1%.
For `COC[C@@]12CCC[C@@H]1CN(C(=O)CN(C)C)C2.O=C(O)C(F)(F)F`, the “Percent Effect” value was -5.547%.
`CN(C)CCCNC(=O)c1nc(Cc2c(Cl)cccc2Cl)no1` was tested, and the “Percent Effect” value was -74.09%.
In the case of `CSCc1cccc(S(=O)(=O)NCCO)c1`, the “Percent Effect” value is reported as -54.99%.
For `Cc1nc(CN2CCCC(N(C)Cc3cnn(C)c3)C2)no1` (centres undefined), the “Percent Effect” value was -49.27%.
With `CN(C)S(=O)(=O)N1CC[C@]2(O)CCN(CCCc3cccnc3)C[C@@H]2C1` the “Percent Effect” value was -68.67%.
`CC(C)c1nn(C)c(Cl)c1CNCC(=O)N1CCN(C)CC1.Cl` was tested, and the “Percent Effect” value was -109.8%.
For `O=C1CCCN1Cc1nnc2n1CCCN(C(=O)c1ccc[nH]1)C2`, the “Percent Effect” value was -52.27%.
